Reference: PubChem BioAssay (EPA / NIEHS)
Inconclusive results are not listed. Activity calls are given as the source filed them. Rule for the calls: active = hit-call score of the fitted dose curve at least 0.9, where 1 is the maximum; inconclusive = response in the unintended direction; inactive = score below 0.9.

Experiments:
[1] = ATG_GAL4_TRANS: Attagene TRANS-FACTORIAL HepG2 Assay for GAL4 (Internal Marker) (AID 2282976); settings: HepG2 Attagene TRANS GAL4 internal marker reporter
Procedure, shortened: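 HepG2 cells transiently transfected with multiplexed GAL4-UAS reporter constructs were dosed for 24 h. Reporter mRNA was measured by RT-PCR, 6-FAM primer extension, HpaI digestion and capillary electrophoresis, and gain of signal was fitted relative to DMSO.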

[2] = molecular target: Glucocorticoid receptor (Homo sapiens) (UniProt P04150); assay: ATG_GR_TRANS: Attagene TRANS-FACTORIAL HepG2 Assay for human Glucocorticoid Receptor (GR) (AID 2282978); settings: HepG2 Attagene TRANS GR reporter, mRNA transcription;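 note: activators score as hits since higher reporter transcript over DMSO is fitted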
Chain of Glucocorticoid receptor (Homo sapiens) (P04150 whole entry, looked up, the tested form may be a part): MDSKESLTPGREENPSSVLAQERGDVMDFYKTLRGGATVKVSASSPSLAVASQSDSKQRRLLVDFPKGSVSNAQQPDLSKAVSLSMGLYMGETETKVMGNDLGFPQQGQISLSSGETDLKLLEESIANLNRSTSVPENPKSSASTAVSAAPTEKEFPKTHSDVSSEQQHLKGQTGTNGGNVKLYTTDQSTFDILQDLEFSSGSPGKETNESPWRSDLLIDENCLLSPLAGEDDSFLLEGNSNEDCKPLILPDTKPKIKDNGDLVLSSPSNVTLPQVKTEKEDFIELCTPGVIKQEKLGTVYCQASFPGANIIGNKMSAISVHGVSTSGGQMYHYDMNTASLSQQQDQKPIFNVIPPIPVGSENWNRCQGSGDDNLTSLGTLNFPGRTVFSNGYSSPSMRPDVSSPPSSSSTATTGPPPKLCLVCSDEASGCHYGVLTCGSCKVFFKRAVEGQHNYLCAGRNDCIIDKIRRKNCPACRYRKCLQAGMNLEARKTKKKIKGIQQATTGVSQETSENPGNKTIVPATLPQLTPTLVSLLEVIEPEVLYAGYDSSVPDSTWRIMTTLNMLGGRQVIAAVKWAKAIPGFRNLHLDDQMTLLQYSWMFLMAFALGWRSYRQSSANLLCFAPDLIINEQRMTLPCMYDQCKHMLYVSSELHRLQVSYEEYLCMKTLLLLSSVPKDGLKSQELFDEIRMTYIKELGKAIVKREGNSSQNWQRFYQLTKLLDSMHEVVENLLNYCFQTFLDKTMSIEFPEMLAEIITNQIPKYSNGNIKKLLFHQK
Procedure, shortened: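 HepG2 cells transiently transfected with multiplexed reporter units in which chimeric NR-GAL4 proteins drive GAL4-UAS reporters; 24 h compound exposure. Reporter mRNA measured by RT-PCR, 6-FAM labelling, HpaI digestion and capillary electrophoresis; gain-of-signal fitted versus DMSO.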

[3] = molecular target: Bile acid receptor (Homo sapiens) (UniProt Q96RI1); assay: ATG_FXR_TRANS: Attagene TRANS-FACTORIAL HepG2 Assay for Farnesoid X Receptor (FXR) (AID 2282979); settings: HepG2 Attagene TRANS FXR-GAL4 reporter transcription;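 note: hits raise reporter mRNA above DMSO so AC50 marks FXR activation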
Chain of Bile acid receptor (Homo sapiens) (Q96RI1 whole entry, looked up, the tested form may be a part): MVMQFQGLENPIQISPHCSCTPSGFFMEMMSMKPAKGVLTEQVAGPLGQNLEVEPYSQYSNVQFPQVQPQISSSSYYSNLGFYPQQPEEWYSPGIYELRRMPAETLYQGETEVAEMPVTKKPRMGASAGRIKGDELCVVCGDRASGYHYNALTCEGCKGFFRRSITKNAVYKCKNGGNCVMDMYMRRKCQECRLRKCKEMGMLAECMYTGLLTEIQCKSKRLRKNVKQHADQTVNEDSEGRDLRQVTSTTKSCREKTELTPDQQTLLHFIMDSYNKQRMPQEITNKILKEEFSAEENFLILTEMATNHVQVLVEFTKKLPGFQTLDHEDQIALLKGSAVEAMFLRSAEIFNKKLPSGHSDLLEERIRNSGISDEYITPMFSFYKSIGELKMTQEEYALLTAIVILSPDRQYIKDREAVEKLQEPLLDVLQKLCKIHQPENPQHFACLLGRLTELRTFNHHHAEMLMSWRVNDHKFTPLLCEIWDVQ
Procedure, shortened: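 HepG2 cells transiently transfected with reporter constructs in which a chimeric FXR-GAL4 protein drives a GAL4-UAS reporter; 24 h compound exposure. Reporter mRNA measured by RT-PCR, FAM labelling, HpaI digestion and capillary electrophoresis; gain-of-signal versus DMSO.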

[4] = molecular target: Oxysterols receptor LXR-alpha (Homo sapiens) (UniProt Q13133); assay: ATG_LXRa_TRANS: Attagene TRANS-FACTORIAL HepG2 Assay for human Liver X Receptor alpha (LXRa) (AID 2282980); settings: HepG2 Attagene TRANS reporter, LXRa transactivation
Chain of Oxysterols receptor LXR-alpha (Homo sapiens) (Q13133 whole entry, looked up, the tested form may be a part): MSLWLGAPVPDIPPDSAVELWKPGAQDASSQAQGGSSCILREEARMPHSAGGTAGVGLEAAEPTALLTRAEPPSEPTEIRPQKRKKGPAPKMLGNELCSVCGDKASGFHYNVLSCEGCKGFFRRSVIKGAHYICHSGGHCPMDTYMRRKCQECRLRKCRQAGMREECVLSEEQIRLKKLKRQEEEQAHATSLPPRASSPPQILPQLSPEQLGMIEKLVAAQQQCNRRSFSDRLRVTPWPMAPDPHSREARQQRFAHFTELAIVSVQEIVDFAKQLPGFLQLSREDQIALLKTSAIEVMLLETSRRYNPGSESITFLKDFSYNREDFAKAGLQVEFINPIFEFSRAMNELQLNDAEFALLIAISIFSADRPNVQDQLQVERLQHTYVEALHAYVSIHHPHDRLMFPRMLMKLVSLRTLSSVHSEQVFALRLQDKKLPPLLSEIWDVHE
Procedure, shortened: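 HepG2 cells were transiently transfected with multiplexed reporter units driven by chimeric LXRa–GAL4 fusion proteins, then dosed for 24 h. Reporter mRNA was quantified by RT-PCR, fluorescent labelling and capillary electrophoresis; gain of signal fitted against DMSO baseline.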

[5] = molecular target: Hepatocyte nuclear factor 4-alpha (Homo sapiens) (UniProt P41235); assay: ATG_HNF4a_TRANS: Attagene TRANS-FACTORIAL HepG2 Assay for human Hepatocyte Nuclear Factor 4 alpha (HNF4a) (AID 2282982); settings: HepG2 HNF4a transactivation reporter, mRNA readout
Chain of Hepatocyte nuclear factor 4-alpha (Homo sapiens) (P41235 whole entry, looked up, the tested form may be a part): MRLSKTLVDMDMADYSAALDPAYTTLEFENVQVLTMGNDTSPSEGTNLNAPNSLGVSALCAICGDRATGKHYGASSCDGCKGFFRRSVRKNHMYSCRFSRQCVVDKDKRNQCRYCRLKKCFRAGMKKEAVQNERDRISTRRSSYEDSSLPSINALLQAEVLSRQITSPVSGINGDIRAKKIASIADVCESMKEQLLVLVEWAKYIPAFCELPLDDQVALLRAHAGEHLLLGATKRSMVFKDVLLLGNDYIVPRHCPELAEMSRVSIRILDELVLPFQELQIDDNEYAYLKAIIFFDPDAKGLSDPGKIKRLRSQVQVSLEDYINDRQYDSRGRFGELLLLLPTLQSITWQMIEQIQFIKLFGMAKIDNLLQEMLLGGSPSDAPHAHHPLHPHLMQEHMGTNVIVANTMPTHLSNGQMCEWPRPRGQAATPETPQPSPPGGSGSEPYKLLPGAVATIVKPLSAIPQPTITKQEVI
Procedure, shortened: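 Readout is fluorescent reporter-transcript fragments resolved by capillary electrophoresis after RT-PCR from HepG2 cells dosed for 24 h. Cells carried transfected GAL4-UAS reporter constructs measuring exogenous NR-GAL4 chimera activity; DMSO served as baseline.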

[6] = ATG_M_06_TRANS: Attagene TRANS-FACTORIAL HepG2 Assay for M06 Transcription Factor (Internal Marker) (AID 2282983); settings: HepG2 Attagene TRANS M06 internal marker reporter;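 note: reporter transcript level by RT-PCR then capillary electrophoresis fluorescence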
Procedure, shortened: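 HepG2 cells transiently transfected with multiplexed GAL4-UAS reporter transcription units; after 24 h compound exposure, reporter mRNA measured by RT-PCR, FAM-labelled primer extension, HpaI digestion and capillary electrophoresis. Gain-of-signal fitted versus DMSO baseline; background control readout.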

[7] = molecular target: Estrogen-related receptor gamma (Homo sapiens) (UniProt P62508); assay: ATG_ERRg_TRANS: Attagene TRANS-FACTORIAL HepG2 Assay for human Estrogen-Related Receptor gamma (ERRg) (AID 2282977); settings: HepG2 Attagene TRANS reporter, ERRg transactivation;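 note: hits increase reporter signal over DMSO so potencies reflect activators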
Chain of Estrogen-related receptor gamma (Homo sapiens) (P62508 whole entry, looked up, the tested form may be a part): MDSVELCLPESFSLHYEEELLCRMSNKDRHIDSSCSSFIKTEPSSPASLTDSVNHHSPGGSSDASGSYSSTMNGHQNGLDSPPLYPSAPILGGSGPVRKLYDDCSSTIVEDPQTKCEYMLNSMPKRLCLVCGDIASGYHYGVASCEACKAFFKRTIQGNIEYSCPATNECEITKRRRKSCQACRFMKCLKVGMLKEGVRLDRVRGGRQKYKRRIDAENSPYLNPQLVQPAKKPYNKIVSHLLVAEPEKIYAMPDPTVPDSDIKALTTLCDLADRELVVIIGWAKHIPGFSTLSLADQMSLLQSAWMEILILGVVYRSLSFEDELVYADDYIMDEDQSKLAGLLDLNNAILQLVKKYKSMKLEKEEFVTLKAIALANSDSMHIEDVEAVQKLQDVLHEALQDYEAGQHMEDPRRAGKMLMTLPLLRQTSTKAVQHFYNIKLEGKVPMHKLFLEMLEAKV
Procedure, shortened: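 HepG2 cells transiently transfected with multiplexed GAL4-UAS reporter units driven by chimeric NR-Gal4 proteins; 24 h exposure. Reporter mRNA quantified by RT-PCR, fluorescent labelling, HpaI digestion and capillary electrophoresis; gain of signal vs DMSO.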

[8] = ATG_M_32_TRANS: Attagene TRANS-FACTORIAL HepG2 Assay for M32 Transcription Factor (Internal Marker) (AID 2282984); settings: HepG2 Attagene TRANS M32 internal marker reporter
Procedure, shortened: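 Measures reporter mRNA induction in human HepG2 liver cells after 24 h chemical treatment. Transcripts from transiently transfected GAL4-UAS reporter units are amplified, fluorescently labelled and sized by capillary electrophoresis; gain of signal relative to DMSO.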

[9] = molecular target: Nuclear receptor subfamily 4 group A member 2 (Homo sapiens) (UniProt P43354); assay: ATG_NURR1_TRANS: Attagene TRANS-FACTORIAL HepG2 Assay for human Nuclear Receptor Related Protein 1 (NURR1) (AID 2282985); settings: HepG2 Attagene TRANS reporter, mRNA readout
Chain of Nuclear receptor subfamily 4 group A member 2 (Homo sapiens) (P43354 whole entry, looked up, the tested form may be a part): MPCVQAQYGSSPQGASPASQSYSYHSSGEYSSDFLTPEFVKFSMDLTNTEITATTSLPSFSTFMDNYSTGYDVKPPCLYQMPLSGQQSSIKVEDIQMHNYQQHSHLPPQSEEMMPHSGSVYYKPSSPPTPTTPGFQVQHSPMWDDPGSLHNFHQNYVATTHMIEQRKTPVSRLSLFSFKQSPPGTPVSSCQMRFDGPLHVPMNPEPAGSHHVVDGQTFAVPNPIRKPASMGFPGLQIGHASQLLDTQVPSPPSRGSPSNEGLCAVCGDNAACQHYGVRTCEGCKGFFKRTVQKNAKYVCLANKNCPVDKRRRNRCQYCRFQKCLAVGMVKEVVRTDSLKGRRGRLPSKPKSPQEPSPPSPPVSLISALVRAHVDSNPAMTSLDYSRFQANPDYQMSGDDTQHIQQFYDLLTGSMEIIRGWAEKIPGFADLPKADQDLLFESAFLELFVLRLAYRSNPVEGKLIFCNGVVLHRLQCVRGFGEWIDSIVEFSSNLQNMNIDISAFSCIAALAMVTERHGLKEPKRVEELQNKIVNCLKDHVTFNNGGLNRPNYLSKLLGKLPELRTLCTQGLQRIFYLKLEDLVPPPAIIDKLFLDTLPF
Procedure, shortened: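 Transient transfection of HepG2, human liver cells, with multiple GAL4-UAS reporter transcription units. Cells dosed 24 h, RNA isolated, reverse-transcribed, PCR-amplified, FAM-labelled, HpaI-digested, sized by capillary electrophoresis. DMSO served as negative control.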

[10] = molecular target: Oxysterols receptor LXR-beta (Homo sapiens) (UniProt P55055); assay: ATG_LXRb_TRANS: Attagene TRANS-FACTORIAL HepG2 Assay for human Liver X Receptor beta (LXRb) (AID 2282981); settings: HepG2 Attagene TRANS GAL4-LXRb reporter, mRNA
Chain of Oxysterols receptor LXR-beta (Homo sapiens) (P55055 whole entry, looked up, the tested form may be a part): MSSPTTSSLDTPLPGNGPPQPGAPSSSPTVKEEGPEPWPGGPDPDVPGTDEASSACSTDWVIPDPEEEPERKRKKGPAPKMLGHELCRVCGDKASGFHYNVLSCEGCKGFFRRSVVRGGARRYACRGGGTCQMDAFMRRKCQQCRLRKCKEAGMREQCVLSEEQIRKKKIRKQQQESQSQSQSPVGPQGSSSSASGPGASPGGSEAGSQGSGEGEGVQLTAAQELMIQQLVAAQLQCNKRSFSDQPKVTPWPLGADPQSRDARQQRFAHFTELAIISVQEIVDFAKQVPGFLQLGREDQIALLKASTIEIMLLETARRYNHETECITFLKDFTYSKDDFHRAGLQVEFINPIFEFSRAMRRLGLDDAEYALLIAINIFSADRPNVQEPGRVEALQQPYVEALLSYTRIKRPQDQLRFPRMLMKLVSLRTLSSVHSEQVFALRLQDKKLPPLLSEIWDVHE
Procedure, shortened: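 Transient transfection HepG2 (multiplexed RTUs, GAL4-UAS); NR-Gal4 chimera; 24 h exposure; RNA → RT-PCR → 6-FAM primer extension → HpaI → CE; increase vs DMSO.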

Structure (SMILES) | outcome [1] | outcome [2] | outcome [3] | outcome [4] | outcome [5] | outcome [6] | outcome [7] | outcome [8] | AC50 [9] | outcome [10] | outcome [9]
CCCCN(CCCC)N=O | inactive | inactive | inactive | inactive | inactive | inactive |  |  |  |  | 
CC(C)(C)c1ccccc1OP(=O)(Oc1ccccc1)Oc1ccccc1 | inactive | inactive | inactive |  |  |  | inactive | inactive | 57.4 µM (active) |  | 
N#Cc1cc([N+](=O)[O-])ccc1N | inactive | inactive | inactive |  |  | inactive |  | inactive |  | inactive | inactive
O=C(CBr)OCc1ccccc1 | inactive | inactive | inactive | inactive |  | inactive |  |  |  |  | 
CC(C)CBr | inactive |  | inactive | inactive |  | inactive | inactive | inactive |  |  | 
CC(C)Nc1ccc(Nc2ccccc2)cc1 | inactive | inactive | inactive | inactive | inactive |  | inactive |  |  |  | inactive
Oc1ccccc1Br | inactive | inactive | inactive |  | inactive | inactive |  |  |  |  | 
COC(=O)C(F)(F)C(F)(F)OC(F)(C(F)(F)F)C(F)(F)OC(F)=C(F)F (stereo unspecified) | inactive | inactive | inactive | inactive | inactive | inactive | inactive | inactive |  | inactive | inactive
ClC(Cl)c1ccccc1 | inactive | inactive |  | inactive |  |  | inactive | inactive |  | inactive | 
CC(C)(C)OOC(C)(C)C | inactive | inactive | inactive | inactive |  | inactive |  |  |  | inactive | inactive
CC(Cc1ccc(OCC(=O)O)cc1)NCC(O)c1csc(C(F)(F)F)n1 (stereo unspecified) | inactive |  |  |  |  |  | inactive |  |  | inactive | inactive
CCOP(=S)(OCC)SCS(=O)(=O)CC | inactive | inactive | inactive | inactive | inactive | inactive |  | inactive |  | inactive | 
CC(=O)CCc1ccc2c(c1)OCO2 | inactive |  | inactive |  |  | inactive | inactive | inactive |  | inactive | inactive
O=P(Oc1ccccc1)(Oc1ccccc1)Oc1ccccc1 | inactive | inactive | inactive |  |  | inactive |  | inactive | 47.9 µM (active) |  | 
Cc1ccc(O)cc1C | inactive |  |  |  |  |  |  |  |  |  | 
Nc1ccc([N+](=O)[O-])cc1Cl | inactive | inactive | inactive | inactive | inactive |  |  | inactive |  | inactive | 
N#Cc1ccc(O)cc1 | inactive | inactive | inactive |  | inactive | inactive |  | inactive |  |  | inactive
CC(O)C#N (stereo unspecified) | inactive | inactive | inactive | inactive | inactive | inactive |  |  |  |  | 
Cc1ccc(C(=O)Cl)cc1 | inactive | inactive |  | inactive | inactive | inactive | inactive | inactive |  |  | 
Nc1ccc2ccccc2c1 | inactive |  |  |  |  | inactive | inactive | inactive |  | inactive | 
CCC(C)(C)c1ccc(O)cc1 | inactive |  | inactive |  |  | inactive | inactive |  |  |  | inactive
OCC(F)(F)OC(F)(F)C(F)(F)OC(F)(F)C(F)(F)OC(F)(F)F | inactive | inactive | inactive | inactive | inactive | inactive | inactive | inactive |  | inactive | inactive
c1ccc2c(c1)Nc1ccccc1S2 | inactive |  |  | inactive | inactive | inactive | inactive | inactive |  | inactive | 
CCCCOCC1CO1 (stereo unspecified) | inactive |  |  |  | inactive |  | inactive |  |  |  | inactive
Cc1c([N+](=O)[O-])cc2c(c1[N+](=O)[O-])C(C)(C)CC2(C)C | inactive | inactive | inactive | inactive |  | inactive |  |  | 14.6 µM (active) |  | 

Structure (SMILES) | outcome [1] | outcome [2] | outcome [3] | outcome [4] | outcome [5] | outcome [6] | outcome [7] | outcome [8] | AC50 [9] | outcome [10] | outcome [9]
COCCOCCO | inactive |  |  |  | inactive | inactive | inactive |  |  |  | 
NNC(N)=S | inactive | inactive | inactive |  |  | inactive |  |  |  | inactive | 
CCCCc1ccc(O)cc1 | inactive | inactive | inactive |  |  | inactive |  | inactive |  |  | inactive
C/C(=N\NC(=O)Nc1cc(F)cc(F)c1)c1ncccc1C(=O)O | inactive | inactive | inactive | inactive | inactive | inactive |  | inactive |  |  | inactive
Cc1ccc(N)cc1N | inactive | inactive | inactive |  |  | inactive | inactive |  |  |  | inactive
N#Cc1c(-c2ccc(Cl)cc2)[nH]c(C(F)(F)F)c1Br | inactive | inactive | inactive |  | inactive |  | inactive |  |  |  | inactive
FC(F)(F)c1ccc(Cl)cc1 | inactive | inactive |  | inactive | inactive | inactive |  | inactive |  | inactive | 
CCOC(=O)c1ccccc1C(=O)OCC | inactive | inactive |  |  | inactive | inactive | inactive |  |  | inactive | inactive
O=C(O)C(F)(F)OC(F)(F)C(F)(F)OC(F)(F)F | inactive | inactive | inactive | inactive | inactive | inactive | inactive | inactive |  | inactive | 
NC(=O)C(F)(F)C(F)(F)F | inactive | inactive | inactive |  |  | inactive | inactive |  |  |  | 
CCNc1nc(Cl)nc(NC(C)(C)C)n1 | inactive | inactive | inactive |  | inactive | inactive |  | inactive |  |  | 
CC(C)(C)N(NC(=O)c1ccc(Cl)cc1)C(=O)c1ccccc1 | inactive | inactive | inactive | inactive |  | inactive |  |  |  | inactive | inactive
O=C(O)C(F)(OC(F)(F)C(F)(F)C(F)(F)F)C(F)(F)F (stereo unspecified) | inactive | inactive | inactive | inactive | inactive | inactive | inactive | inactive |  | inactive | inactive
CC(O)C(F)(F)C(F)(F)F (stereo unspecified) | inactive | inactive | inactive | inactive | inactive | inactive | inactive | inactive |  | inactive | inactive
CCCCCCCc1ccc(O)cc1 | inactive | inactive |  |  | inactive | inactive |  | inactive |  | inactive | inactive
O=c1[nH]c2ccccc2c(=O)o1 | inactive | inactive |  | inactive |  | inactive |  |  |  |  | inactive
CN(C)C(=O)Cl |  | inactive |  |  |  | inactive | inactive | inactive |  | inactive | 
C=CC(=O)OCC(F)(F)C(F)F | inactive | inactive |  |  | inactive | inactive |  | inactive |  |  | inactive
O=NN1CCCC1 | inactive | inactive |  | inactive | inactive |  |  | inactive |  | inactive | 
C=C(C)C(=O)OCC1CO1 (stereo unspecified) | inactive | inactive |  |  | inactive | inactive |  | inactive |  |  | inactive
O=c1ssc(Cl)c1Cl |  |  |  | inactive | inactive | inactive | inactive | inactive |  | inactive | 
CCOP(=S)(S)OCC | inactive |  | inactive | inactive |  | inactive |  | inactive |  | inactive | inactive
O=[N+]([O-])c1ccc(Cl)c(Cl)c1 |  |  | inactive |  |  | inactive | inactive |  |  | inactive | 
CCCCN(CCCC)SN(C)C(=O)Oc1cccc2c1OC(C)(C)C2 | inactive | inactive |  |  | inactive | inactive |  |  |  |  | inactive
O=S(=O)(F)C(F)(F)C(F)(F)C(F)(F)C(F)(F)C(F)(F)C(F)(F)C(F)(F)C(F)(F)F |  | inactive |  | inactive | inactive | inactive | inactive | inactive |  | inactive | inactive
